Reference: the supplement of paper PMC11732987, “Enantioselective OTUD7B fragment discovery through chemoproteomics screening and high-throughput optimisation” (Communications Chemistry, 2025)
Unmarked numbers belong to inactive results.

Tests used:
Assay in all cases: log2 ratio of Biotin-Ahx-Ub-VS probe labelling (fragment/DMSO); higher = less target engagement (more negative = stronger competition), active = hit call of the paper (q ≤ 0.05, log2 ratio ≤ -1)
Conditions in all cases: compound concentration: 200 uM; treatment time: 3 h
[1] = target: T1, OTUD6B (UniProt Q8N6M0)
T1 sequence (whole entry): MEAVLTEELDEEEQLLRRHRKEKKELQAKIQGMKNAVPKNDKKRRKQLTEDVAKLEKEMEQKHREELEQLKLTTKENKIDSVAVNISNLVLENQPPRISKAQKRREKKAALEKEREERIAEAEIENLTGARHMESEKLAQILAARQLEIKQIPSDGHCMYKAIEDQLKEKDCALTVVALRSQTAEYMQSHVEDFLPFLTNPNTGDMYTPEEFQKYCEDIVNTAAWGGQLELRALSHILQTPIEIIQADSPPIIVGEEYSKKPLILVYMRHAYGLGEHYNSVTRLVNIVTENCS
Outline: (§1)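 Triplicate samples of HEK293T lysate, 495 µg each, received fragment at 200 µM or vehicle for 3 h, followed by Biotin-Ahx-Ub-VS (0.5 µM final) for 1 h. After NeutrAvidin enrichment of labelled DUBs and LysC/trypsin digestion, peptides were run by diaPASEF LC-MS/MS. The values are average log2 fragment/vehicle ratios from global-median-normalised Spectronaut label-free quantities, tested by unpaired t-test on proteins having ≥2 unique peptides.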

[2] = target: T2, OTUD7B (UniProt Q6GQQ9)
T2 sequence (whole entry): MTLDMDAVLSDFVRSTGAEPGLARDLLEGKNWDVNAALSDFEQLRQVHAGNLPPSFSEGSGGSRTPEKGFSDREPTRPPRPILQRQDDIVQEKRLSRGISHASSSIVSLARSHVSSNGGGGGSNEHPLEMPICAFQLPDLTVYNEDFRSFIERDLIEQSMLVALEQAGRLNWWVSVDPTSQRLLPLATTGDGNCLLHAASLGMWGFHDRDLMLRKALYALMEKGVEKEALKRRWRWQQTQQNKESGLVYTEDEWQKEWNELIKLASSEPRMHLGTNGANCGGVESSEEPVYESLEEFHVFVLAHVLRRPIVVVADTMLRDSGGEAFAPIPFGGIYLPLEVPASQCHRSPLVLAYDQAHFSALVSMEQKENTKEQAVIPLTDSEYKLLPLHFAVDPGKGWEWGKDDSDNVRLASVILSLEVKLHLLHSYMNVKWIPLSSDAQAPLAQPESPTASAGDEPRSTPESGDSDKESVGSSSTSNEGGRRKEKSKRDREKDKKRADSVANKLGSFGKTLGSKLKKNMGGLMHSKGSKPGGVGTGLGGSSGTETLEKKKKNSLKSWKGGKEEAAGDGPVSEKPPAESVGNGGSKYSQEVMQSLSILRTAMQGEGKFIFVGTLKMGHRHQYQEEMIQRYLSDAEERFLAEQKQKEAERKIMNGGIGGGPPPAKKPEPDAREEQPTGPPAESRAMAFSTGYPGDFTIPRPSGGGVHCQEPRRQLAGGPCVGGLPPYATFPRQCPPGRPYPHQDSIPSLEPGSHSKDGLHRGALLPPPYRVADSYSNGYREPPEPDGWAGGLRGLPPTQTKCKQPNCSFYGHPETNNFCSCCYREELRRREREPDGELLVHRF
Outline: as §1

[3] = target: PRPF8 (UniProt Q6P2Q9)
Outline: as §1

[4] = target: T3, PSMD7 (UniProt P51665)
T3 sequence (whole entry): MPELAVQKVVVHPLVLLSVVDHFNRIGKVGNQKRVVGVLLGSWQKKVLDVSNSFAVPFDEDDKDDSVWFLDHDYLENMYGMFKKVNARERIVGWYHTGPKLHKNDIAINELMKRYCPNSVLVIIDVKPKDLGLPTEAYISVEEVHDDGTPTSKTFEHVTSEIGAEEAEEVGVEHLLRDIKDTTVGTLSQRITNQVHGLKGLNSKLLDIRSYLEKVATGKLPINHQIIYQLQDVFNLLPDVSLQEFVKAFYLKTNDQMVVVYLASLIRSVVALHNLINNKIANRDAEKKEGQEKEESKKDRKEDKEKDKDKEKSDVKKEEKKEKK
Outline: as §1

[5] = target: UCHL1 (UniProt P09936)
Outline: as §1

[6] = target: T4, UCHL3 (UniProt P15374)
T4 sequence (whole entry): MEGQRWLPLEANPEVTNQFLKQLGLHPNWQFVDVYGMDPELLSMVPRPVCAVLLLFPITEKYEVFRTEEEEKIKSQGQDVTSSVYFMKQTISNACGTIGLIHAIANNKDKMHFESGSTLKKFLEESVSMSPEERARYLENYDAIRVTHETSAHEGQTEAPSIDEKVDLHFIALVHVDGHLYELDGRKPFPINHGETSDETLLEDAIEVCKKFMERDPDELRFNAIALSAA
Outline: as §1

[7] = target: T5, UCHL5 (UniProt Q9Y5K5)
T5 sequence (whole entry): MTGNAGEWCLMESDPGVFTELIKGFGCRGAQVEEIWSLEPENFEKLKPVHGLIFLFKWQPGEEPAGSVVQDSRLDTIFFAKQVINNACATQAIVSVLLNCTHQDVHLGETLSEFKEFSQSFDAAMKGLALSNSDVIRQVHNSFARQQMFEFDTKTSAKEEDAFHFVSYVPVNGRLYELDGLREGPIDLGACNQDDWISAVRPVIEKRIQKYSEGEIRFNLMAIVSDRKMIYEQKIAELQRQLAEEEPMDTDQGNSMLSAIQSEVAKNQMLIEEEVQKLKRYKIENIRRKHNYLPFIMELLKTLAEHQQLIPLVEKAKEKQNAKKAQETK
Outline: as §1

[8] = target: USP10 (UniProt Q14694)
Outline: as §1

[9] = target: T6, USP15 (UniProt Q9Y4E8)
T6 sequence (whole entry): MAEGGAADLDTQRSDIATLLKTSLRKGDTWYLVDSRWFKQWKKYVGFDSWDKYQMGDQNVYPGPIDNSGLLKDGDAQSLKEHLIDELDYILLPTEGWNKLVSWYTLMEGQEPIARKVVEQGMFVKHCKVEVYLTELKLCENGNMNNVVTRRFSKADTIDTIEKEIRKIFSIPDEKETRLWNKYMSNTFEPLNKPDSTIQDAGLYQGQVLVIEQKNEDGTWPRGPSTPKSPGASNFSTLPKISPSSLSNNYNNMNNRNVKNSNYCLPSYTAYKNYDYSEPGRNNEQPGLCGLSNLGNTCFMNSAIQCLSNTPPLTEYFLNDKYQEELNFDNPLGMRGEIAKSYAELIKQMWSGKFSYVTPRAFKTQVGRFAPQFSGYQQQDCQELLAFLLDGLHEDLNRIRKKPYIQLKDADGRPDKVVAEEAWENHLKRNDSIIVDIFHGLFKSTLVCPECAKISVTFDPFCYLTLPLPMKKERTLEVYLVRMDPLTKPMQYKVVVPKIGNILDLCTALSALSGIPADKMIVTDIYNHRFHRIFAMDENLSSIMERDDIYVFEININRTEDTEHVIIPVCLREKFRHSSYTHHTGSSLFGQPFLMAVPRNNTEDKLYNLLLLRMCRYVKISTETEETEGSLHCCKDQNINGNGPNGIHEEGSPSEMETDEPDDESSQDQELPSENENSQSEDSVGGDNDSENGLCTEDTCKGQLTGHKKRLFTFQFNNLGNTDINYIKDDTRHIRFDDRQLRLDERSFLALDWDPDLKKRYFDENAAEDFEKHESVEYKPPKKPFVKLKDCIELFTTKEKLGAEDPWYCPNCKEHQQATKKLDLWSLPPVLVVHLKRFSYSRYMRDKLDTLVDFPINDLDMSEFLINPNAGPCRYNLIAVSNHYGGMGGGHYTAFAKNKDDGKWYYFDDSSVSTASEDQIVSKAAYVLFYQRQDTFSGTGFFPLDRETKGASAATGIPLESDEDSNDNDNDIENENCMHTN
Outline: as §1

[10] = target: USP16 (UniProt Q9Y5T5)
Outline: as §1

USP16, sequence (Q9Y5T5 whole entry, looked up): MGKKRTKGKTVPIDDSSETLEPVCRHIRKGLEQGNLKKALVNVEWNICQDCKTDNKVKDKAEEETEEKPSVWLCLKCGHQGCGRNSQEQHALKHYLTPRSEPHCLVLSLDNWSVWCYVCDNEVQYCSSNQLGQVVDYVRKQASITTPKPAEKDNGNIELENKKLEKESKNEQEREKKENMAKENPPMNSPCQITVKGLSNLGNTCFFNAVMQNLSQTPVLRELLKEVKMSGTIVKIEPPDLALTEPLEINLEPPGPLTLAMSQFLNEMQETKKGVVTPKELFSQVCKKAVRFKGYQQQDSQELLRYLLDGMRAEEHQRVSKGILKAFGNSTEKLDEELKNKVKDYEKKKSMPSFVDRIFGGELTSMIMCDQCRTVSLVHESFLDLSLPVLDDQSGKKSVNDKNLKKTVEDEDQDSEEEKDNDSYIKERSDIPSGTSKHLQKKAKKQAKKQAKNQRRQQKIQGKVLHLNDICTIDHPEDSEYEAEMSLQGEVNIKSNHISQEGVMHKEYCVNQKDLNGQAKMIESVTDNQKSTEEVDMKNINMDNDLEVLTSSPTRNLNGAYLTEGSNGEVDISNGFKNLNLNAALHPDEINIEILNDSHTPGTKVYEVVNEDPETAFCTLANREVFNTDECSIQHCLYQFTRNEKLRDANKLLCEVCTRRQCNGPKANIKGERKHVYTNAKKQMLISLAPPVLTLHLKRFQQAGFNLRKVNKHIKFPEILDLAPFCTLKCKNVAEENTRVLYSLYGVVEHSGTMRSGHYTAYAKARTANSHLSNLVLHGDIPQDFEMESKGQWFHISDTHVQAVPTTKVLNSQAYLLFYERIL
UCHL1, sequence (P09936 whole entry, looked up): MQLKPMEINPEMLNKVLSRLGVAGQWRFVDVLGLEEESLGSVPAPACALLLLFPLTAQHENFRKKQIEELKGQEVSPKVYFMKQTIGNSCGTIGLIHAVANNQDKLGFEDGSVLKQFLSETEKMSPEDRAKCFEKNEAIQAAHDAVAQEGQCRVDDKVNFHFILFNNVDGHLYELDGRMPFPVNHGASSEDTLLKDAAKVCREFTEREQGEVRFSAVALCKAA
USP10, sequence (Q14694 whole entry): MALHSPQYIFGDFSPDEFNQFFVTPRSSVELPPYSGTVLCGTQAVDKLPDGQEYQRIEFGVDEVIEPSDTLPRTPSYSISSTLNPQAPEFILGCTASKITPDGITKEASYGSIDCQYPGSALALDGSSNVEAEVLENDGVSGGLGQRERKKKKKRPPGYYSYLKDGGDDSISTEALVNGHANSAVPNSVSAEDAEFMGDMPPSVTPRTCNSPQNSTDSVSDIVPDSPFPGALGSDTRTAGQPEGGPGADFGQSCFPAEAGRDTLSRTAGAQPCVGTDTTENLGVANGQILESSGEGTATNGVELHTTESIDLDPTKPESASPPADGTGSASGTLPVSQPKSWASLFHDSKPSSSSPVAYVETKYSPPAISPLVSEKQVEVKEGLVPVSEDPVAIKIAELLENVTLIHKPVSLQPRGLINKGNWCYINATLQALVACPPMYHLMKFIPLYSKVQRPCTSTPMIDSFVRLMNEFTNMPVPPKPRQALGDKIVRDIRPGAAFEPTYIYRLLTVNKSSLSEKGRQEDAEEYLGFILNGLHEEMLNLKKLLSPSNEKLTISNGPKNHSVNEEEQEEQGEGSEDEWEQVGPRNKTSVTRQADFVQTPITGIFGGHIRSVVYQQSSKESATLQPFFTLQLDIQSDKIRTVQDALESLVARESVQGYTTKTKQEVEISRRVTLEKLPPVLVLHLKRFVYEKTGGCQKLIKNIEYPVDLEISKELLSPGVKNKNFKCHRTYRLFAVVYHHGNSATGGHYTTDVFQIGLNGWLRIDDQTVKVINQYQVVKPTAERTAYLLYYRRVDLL

Row | Structure (SMILES) | log2 ratio of Biotin-Ahx-Ub-VS probe labelling [1] | log2 ratio of Biotin-Ahx-Ub-VS probe labelling [2] | log2 ratio of Biotin-Ahx-Ub-VS probe labelling [3] | log2 ratio of Biotin-Ahx-Ub-VS probe labelling [4] | log2 ratio of Biotin-Ahx-Ub-VS probe labelling [5] | log2 ratio of Biotin-Ahx-Ub-VS probe labelling [6] | log2 ratio of Biotin-Ahx-Ub-VS probe labelling [7] | log2 ratio of Biotin-Ahx-Ub-VS probe labelling [8] | log2 ratio of Biotin-Ahx-Ub-VS probe labelling [9] | log2 ratio of Biotin-Ahx-Ub-VS probe labelling [10]
1 | O=C(CCl)N1CCC[C@@H]1c1ccon1 | -0.245 | -0.356 | 0.0558 | -0.283 | -1.49 (active) | 0.0429 | -0.401 | -0.0611 | -0.228 | -0.0988
2 | C[C@@H](NC(=O)CCl)c1cccc(C#N)c1 | -0.0614 | -1.42 (active) | 0.0368 | -0.233 | -1.24 (active) | 0.359 | -0.189 | -0.103 | -0.222 | 0.0341
3 | Cc1cc(C2CCCN2C(=O)CCl)nn1C.Cl (stereo not given) | -0.252 | -0.142 | 0.0171 | -0.218 | -1.54 (active) | 0.3 | -0.218 | -0.132 | -0.246 | -0.631
4 | O=C(CCl)N1CCC(C(O)c2ccc(F)cc2)CC1 (stereo not given) | 0.0694 | -0.134 | -0.0885 | -0.0381 | -1.31 (active) | 0.426 | 0.12 | -0.257 | 0.278 | 0.191
5 | O=C(CCl)N(C1CCCC1)C1CCS(=O)(=O)C1 (stereo not given) | -0.0743 | -0.147 | 0.17 | 0.00755 | -1.47 (active) | 0.248 | -0.176 | -0.0694 | -0.235 | -0.121
6 | C#Cc1cccc(NC(=O)CCl)c1 | -0.196 | -1.43 (active) | 0.296 | -0.0915 | -1.61 (active) | -1.39 (active) | -0.324 | -0.0542 | -0.414 | -0.23
7 | O=C(CCl)NCCc1ccc(F)cc1 | 0.0481 | -0.435 | -0.0623 | 0.0236 | -1.09 (active) | 0.132 | -0.0307 | -0.0913 | -0.0724 | 0.107
8 | CC(NC(=O)CCl)c1cnn(C2CC2)c1 (stereo not given) | -0.174 | -1.99 (active) | -0.0754 | -0.168 | -1.3 (active) | 0.329 | -0.187 | -0.103 | -0.182 | -0.19
9 | Cc1n[nH]c2c1CN(C(=O)CCl)CC2 | -0.715 | -1.53 (active) | 0.0355 | -0.368 | -1.15 | -0.699 | -0.886 | -0.519 | -0.982 | -0.207
10 | Cc1cccc(N2CCC(NC(=O)CCl)C2=O)c1 (stereo not given) | -0.339 | -1.61 (active) | -0.232 | -0.248 | -1.87 (active) | 0.0361 | -0.503 | -0.133 | -0.299 | -0.021
11 | CC(c1ccccc1)N(C)C(=O)CCl (stereo not given) | 0.00154 | -0.433 | -0.049 | 0.0333 | -0.925 | 0.257 | -0.0435 | -0.134 | -0.334 | -0.635
12 | Cc1ccc(CN(C)C(=O)CCl)o1 | 0.0695 | -0.158 | -0.0488 | 0.0152 | -1.38 (active) | 0.611 | -0.238 | -0.157 | -0.201 | -0.0354
13 | CN(C)C(=O)c1ccc(CNC(=O)CCl)cc1 | -0.0231 | -0.351 | -0.0967 | -0.0924 | -1.23 (active) | 0.248 | -0.118 | -0.0496 | 0.0414 | 0.0806
14 | Cl.Cn1c(CNC(=O)CCl)nc2cccnc21 | -0.213 | -0.356 | -0.144 | -0.0899 | -1.17 (active) | 0.177 | -0.302 | -0.0558 | -0.177 | -0.246
15 | NC(=O)C1CCCN(C(=O)CCl)C1 (stereo not given) | 0.0096 | -0.633 | 0.0408 | -0.26 | -1.4 (active) | 0.133 | 0.0623 | -0.05 | -0.0343 | -0.387
